Out of some 330,000 compounds screened, about 4,200 (1.3%) were called active. About 6% were inconclusive and are not listed. What follows is part of a selection rich in actives, with near analogues and random picks from the rest. Values without a mark were called inactive. Calls follow the shape of the dose curve; as a rule, active = well fitted activation curve with a large enough effect; inconclusive = small, poorly fitted or top-dose-only effect; inactive = no such curve, though single readings can be large or run the other way.
Assay: qHTS screen for small molecules that induce genotoxicity in human embryonic kidney (HEK293T) cells expressing luciferase-tagged ELG1; also: nearly all actives have a fitted effect of over 60% in size; as to activity change, positive = activation: % of control where 0% means no effect
Conditions: HEK293T ELG1-luciferase reporter, luminescence, 16 h; series mostly up to 46 µM; activity change, positive = activation: at the top concentration
Method in brief: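 Luminescence read-out: rising ELG1-luciferase signal, reflecting elevated ELG1 protein under genetic stress, flags genotoxic compounds. Cells were treated for 16 hr at 37 °C before ONE-Glo detection.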
Potency is read from the fitted curve at half-maximal effect.

| SMILES | activity change, positive = activation | Potency |
| --- | --- | --- |
| COc1cccc(Nc2nc(N)c([N+](=O)[O-])c(NCc3ccco3)n2)c1 | -1.09% |  |
| Cc1ccc(C)c(S(=O)(=O)N2CCN(c3ncnc4sccc34)CC2)c1 | -12.2% |  |
| COc1ccc(NC(=S)N2CCc3cc(OC)c(OC)cc3C2)cc1 | -1.11% |  |
| C/C(=N\NC(=O)Cc1ccc(Cl)cc1)c1ccccn1 |  | 9.2 µM (active) |
| CC1CCCC(NC(=O)c2cc(S(=O)(=O)N3CCCCC3)ccc2Cl)C1C (centres undefined) | -3.83% |  |
| Nc1cccc(CCc2nc3ccccc3[nH]2)c1 | 11% |  |
| O=C(Nc1cc(C(F)(F)F)ccc1Cl)c1cc(C2CC2)on1 | -1.5% |  |
| Cc1cc([N+](=O)[O-])ccc1NC(=O)C1CCCO1 (centres undefined) | -1.87% |  |
| Cc1ccccc1SCC(=O)OCC(=O)N1CC(=O)Nc2ccccc21 | 0.23% |  |
| CSc1ccccc1NC(=O)c1cnc2sc(C)cn2c1=O |  | 3.26 µM (active) |
| CC[C@]1(C(=O)OC)[C@H]2C(=O)N(Cc3ccccc3)C(=O)[C@H]2[C@H]2CN=C(SCc3ccccc3)N21 | -1.3% |  |
| O=C(Nc1ccccc1)c1ccc2c(c1)OCO2 |  | 9.2 µM (active) |
| COc1ccccc1CNC(=O)COC(=O)c1cccs1 | -1.05% |  |
| O=C(CNC(=O)c1ccccc1)NCC(=O)OCC(=O)c1ccccc1 | 1.91% |  |
| COC(=O)c1c(NC(C)=O)sc(C(=O)Nc2ccccc2OC)c1C | 0.157% |  |
| Cn1cncc1C#Cc1c(-c2ccsc2)sc2ccccc12 | -2.38% |  |
| Cc1cccc(C)c1-n1c(C)cc(/C=C2\C(=O)NN(c3ccccc3)C2=O)c1C | 5.82% |  |
| COc1ccccc1OCC(=O)O/N=C(\N)c1ccccn1 |  | 9.2 µM (active) |
| CC(C)(C)OC(=O)NNc1c2ccccc2nc2ccccc12 | -4.89% |  |
| C=CCSc1nnc(NC(=O)c2ccc(NC(C)=O)cc2)s1 | 9% |  |
| CCCCSc1nnc(-c2ccc(C)cc2)o1 |  | 2.06 µM (active) |
| CCOC(=O)N1CCC(NC(=O)c2cnn3ccccc23)CC1 | -1.21% |  |
| Cc1ccc(C)c(C(C)NC(=O)C2CCCO2)c1 (centres undefined) | -2.35% |  |
| Cc1cc(OCc2cc(C(=O)NCc3cc(C(C)C)no3)no2)cc(C)c1Cl |  | 3.66 µM (active) |
| Cn1cccc1C(=O)OCC(=O)c1ccc(Br)s1 | 17.4% |  |
| COc1cc(C(=O)NC2CCN(C)CC2)ccc1Nc1ncc2c(n1)N(C1CCC(O)CC1)CCC(=O)N2C (centres undefined) | 11.5% |  |
| COc1ccc(-c2csc(NC(=O)COC(=O)Cc3ccc(Cl)cc3Cl)n2)cc1 |  | 23.1 µM (active) |
| Cc1cccc2c1N(CCOc1ccccc1)C(=O)C2=O | 5.53% |  |
| O=C1N[C@H](Cc2c[nH]c3ccccc23)COC(=O)[C@H](Cc2ccc(F)cc2)C/C=C\C[C@H]1CC(=O)N(CCO)Cc1ccccc1 | -7.25% |  |
